Test results as given in PubChem BioAssay (EPA / NIEHS).
Inconclusive results are not listed. The source holds several records for some structures; these can differ, active in one and inactive in another. Calls of active or inactive are those of the source. How the source made its calls: active means hit-call score of the fitted dose curve at least 0.9, where 1 is the maximum; inconclusive means response in the unintended direction; inactive means score below 0.9.

What was measured:
[1] = biological target: rat Adrenergic Receptor, Alpha 2 (Adra2), Non-selective Binding, Adra2a (gene 25083) (UniProt P22909); assay: NVS_GPCR_rAdra2_NonSelective: NovaScreen (NVS) G Protein-Coupled Receptor Assay for rat Adrenergic Receptor, Alpha 2 (Adra2), Non-selective Binding (AID 2283299)
Method in brief: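 Filter-based scintillation counting of radioligand binding to rat cortical membrane receptors, measured 1.25 hours post-dosing; loss of signal versus DMSO indicates displacement. Initial single-concentration duplicate at 25 uM, then concentration series.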

[2] = NVS_IC_rCaBTZCHL: NovaScreen (NVS) Ion Channel Assay for Calcium Channel, Type L, Benzothiazepine Site (CaBTZCHL) (AID 2283337)
Method in brief: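 Benzothiazepine-site binding was assessed in a tissue-derived, cell-free rat cortical membrane system. After 1.5 h exposure, radioactivity retained on filters was quantified by scintillation; positive and negative controls accompanied every plate.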

[3] = biological target: human Peroxisome Proliferator-activated Receptor alpha (PPARa), PPARA (gene 5465) (UniProt Q07869); assay: NVS_NR_hPPARa: NovaScreen (NVS) Nuclear Receptor Binding Assay for human Peroxisome Proliferator-activated Receptor alpha (PPARa) (AID 2283359);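 further: activity means loss of TR-FRET signal versus DMSO baseline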
Sequence of human Peroxisome Proliferator-activated Receptor alpha (PPARa), PPARA (gene 5465) (Q07869 whole entry, looked up): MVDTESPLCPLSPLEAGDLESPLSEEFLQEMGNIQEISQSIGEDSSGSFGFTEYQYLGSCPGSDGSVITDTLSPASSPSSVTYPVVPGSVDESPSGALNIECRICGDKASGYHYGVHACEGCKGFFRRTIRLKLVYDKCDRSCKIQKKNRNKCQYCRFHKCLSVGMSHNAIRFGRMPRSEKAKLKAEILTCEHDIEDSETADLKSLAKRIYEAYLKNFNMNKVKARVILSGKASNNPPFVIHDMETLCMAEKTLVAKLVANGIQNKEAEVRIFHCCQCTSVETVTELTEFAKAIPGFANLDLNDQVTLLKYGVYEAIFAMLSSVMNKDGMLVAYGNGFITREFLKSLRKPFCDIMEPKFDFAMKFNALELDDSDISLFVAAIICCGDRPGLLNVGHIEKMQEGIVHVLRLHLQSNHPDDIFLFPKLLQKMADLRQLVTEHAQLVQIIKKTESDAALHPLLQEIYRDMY
Method in brief: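 One-hour incubation, cell-free extracted protein, TR-FRET binding readout; signal loss vs DMSO scored. Screen: 25 uM duplicates, confirmatory dose series for actives.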

[4] = biological target: bovine Estrogen Receptor (ER), ESR1 (gene 407238) (UniProt P49884); assay: NVS_NR_bER: NovaScreen (NVS) Nuclear Receptor Binding Assay for bovine Estrogen Receptor (ER) (AID 2283345);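 further: actives lower the bound radioligand count which means they displace the ER ligand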
Sequence of bovine Estrogen Receptor (ER), ESR1 (gene 407238) (P49884 whole entry, looked up): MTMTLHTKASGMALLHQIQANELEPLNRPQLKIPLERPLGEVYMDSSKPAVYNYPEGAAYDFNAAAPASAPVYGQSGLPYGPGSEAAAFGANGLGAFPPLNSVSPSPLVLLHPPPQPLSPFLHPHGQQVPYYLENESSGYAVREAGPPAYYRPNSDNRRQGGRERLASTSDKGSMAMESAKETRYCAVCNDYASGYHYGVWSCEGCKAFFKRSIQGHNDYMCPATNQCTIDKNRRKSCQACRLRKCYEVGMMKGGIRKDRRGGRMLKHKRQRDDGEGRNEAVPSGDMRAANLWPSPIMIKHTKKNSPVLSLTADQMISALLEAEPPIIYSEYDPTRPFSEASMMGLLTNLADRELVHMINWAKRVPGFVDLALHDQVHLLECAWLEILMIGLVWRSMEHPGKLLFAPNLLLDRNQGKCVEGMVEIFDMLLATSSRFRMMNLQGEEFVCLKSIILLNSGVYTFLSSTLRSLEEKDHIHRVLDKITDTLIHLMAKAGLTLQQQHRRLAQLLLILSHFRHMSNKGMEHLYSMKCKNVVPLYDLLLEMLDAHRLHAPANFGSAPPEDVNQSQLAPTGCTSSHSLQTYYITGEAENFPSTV
Method in brief: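 Cell-free radioligand binding with receptor from bovine uterine membranes, read by scintillation counting 18 h after dosing. Loss of specific binding was scored against DMSO; primary screen at 25 uM in duplicate, actives then run as concentration series.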

[5] = biological target: Estrogen receptor (Homo sapiens) (UniProt P03372); assay: NVS_NR_hER: NovaScreen (NVS) Nuclear Receptor Binding Assay for human Estrogen Receptor (ER) (AID 2283348)
Sequence of Estrogen receptor (Homo sapiens) (P03372 whole entry, looked up, the tested form may be a part): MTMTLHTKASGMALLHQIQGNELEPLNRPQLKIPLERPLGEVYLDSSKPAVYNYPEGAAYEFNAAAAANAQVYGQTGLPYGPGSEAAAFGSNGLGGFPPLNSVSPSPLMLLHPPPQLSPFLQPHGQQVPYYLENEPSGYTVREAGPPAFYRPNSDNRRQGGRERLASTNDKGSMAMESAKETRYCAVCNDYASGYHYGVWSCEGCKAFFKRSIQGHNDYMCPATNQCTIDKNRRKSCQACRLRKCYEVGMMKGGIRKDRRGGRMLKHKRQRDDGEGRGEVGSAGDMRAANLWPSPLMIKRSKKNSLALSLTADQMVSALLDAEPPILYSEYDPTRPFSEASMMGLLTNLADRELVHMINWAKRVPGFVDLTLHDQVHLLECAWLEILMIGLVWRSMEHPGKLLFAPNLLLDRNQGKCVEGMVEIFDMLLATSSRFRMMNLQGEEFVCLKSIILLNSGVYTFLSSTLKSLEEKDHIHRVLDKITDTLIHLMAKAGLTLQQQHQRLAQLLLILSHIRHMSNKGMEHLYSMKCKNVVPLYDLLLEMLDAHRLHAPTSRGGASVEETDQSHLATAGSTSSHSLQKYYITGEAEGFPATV
Method in brief: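 Radiodetection of ligand displacement in a lysate-based, cell-free format using MCF7 extracts, read at 18 hours. Duplicate 25 uM primary testing, then concentration series for actives.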

[6] = biological target: Estrogen receptor (Homo sapiens) (UniProt P03372); assay: OT_ER_ERaERa_1440: Odyssey Thera (OT) 24-hour HEK293T Protein-Complementation Assay for Estrogen Receptor-alpha/-alpha Homodimer (AID 2283349);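 further: hits raise fluorescence above DMSO for agonists and antagonists alike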
Method in brief: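 Stably transfected HEK293T; ERα LBD homodimer PCA. 24 h dosing, fluorescence intensity read, gain-of-signal vs DMSO.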

[7] = biological target: Estrogen receptor (Homo sapiens) (UniProt P03372); assay: OT_ER_ERaERa_0480: Odyssey Thera (OT) 8-hour HEK293T Protein-Complementation Assay for Estrogen Receptor-alpha/-alpha Homodimer (AID 2283351);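 further: rise in fluorescence from reassembled reporter fragments on ERα LBD homodimer in nucleus or whole cell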
Method in brief: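 Measures ERα LBD (aa 310-547) homodimer complementation in stably transfected HEK293T at 8 h post-dose, with fluorescence intensity quantified on a laser scanning cytometer relative to DMSO controls.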

[8] = biological target: T1, Estrogen receptor (Homo sapiens) + Estrogen receptor beta (Homo sapiens) (UniProt P03372+Q92731); assay: OT_ER_ERaERb_0480: Odyssey Thera (OT) 8-hour HEK293T Protein-Complementation Assay for Estrogen Receptor-alpha/-beta Heterodimer (AID 2283352)
T1 sequence (P03372 whole entry, looked up, the tested form may be a part): as above
T1 sequence (Q92731 whole entry, looked up, the tested form may be a part): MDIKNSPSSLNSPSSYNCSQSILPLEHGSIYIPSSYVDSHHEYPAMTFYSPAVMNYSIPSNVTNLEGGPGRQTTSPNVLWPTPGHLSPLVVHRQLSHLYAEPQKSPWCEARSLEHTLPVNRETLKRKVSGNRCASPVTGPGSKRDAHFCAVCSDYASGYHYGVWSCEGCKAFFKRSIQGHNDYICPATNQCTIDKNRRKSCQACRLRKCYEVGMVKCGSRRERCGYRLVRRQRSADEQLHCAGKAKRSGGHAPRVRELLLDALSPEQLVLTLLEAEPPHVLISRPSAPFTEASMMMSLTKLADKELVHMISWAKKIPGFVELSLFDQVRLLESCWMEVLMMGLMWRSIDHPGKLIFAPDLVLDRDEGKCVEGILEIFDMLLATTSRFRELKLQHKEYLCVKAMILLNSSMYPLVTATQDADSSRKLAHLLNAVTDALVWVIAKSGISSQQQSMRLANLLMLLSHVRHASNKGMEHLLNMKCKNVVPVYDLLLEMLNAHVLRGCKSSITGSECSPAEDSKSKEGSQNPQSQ
Method in brief: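 HEK293T cells expressing ER-alpha/ER-beta LBD fusions to complementary reporter fragments were dosed with compound for 8 hours. Heterodimer formation was read as increased nuclear (agonist) or nuclear plus cytoplasmic (antagonist) mean fluorescence intensity versus DMSO vehicle.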

[9] = biological target: T1, Estrogen receptor (Homo sapiens) + Estrogen receptor beta (Homo sapiens); assay: OT_ER_ERaERb_1440: Odyssey Thera (OT) 24-hour HEK293T Protein-Complementation Assay for Estrogen Receptor-alpha/-beta Homodimer (AID 2283356);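 further: heteromer of ER alpha and ER beta binding domains; hits raise reporter fluorescence and both agonists and antagonists give an increase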
Method in brief: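 HEK293T cells stably expressing a PCA pair of ERα LBD (aa 310-547) and ERβ LBD (aa 263-489) were dosed for 24 h. Fluorescence intensity increase versus DMSO vehicle was fitted as gain-of-signal.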

[10] = biological target: Estrogen receptor beta (Homo sapiens) (UniProt Q92731); assay: OT_ER_ERbERb_0480: Odyssey Thera (OT) 8-hour HEK293T Protein-Complementation Assay for Estrogen Receptor-beta/-beta Homodimer (AID 2283357);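 further: active means signal gain over DMSO baseline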
Method in brief: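 Fluorescence gain from complemented reporter fragments on ER-beta LBD homodimer in HEK293T was quantified against DMSO controls after 8 h treatment, fixation in 4% formaldehyde and Draq5 staining.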

[11] = biological target: human Peripheral-type Benzodiazepine Receptor (PBR), TSPO (gene 706) (UniProt P30536); assay: NVS_MP_hPBR: NovaScreen (NVS) Membrane Protein Assay for human Peripheral-type Benzodiazepine Receptor (PBR) (AID 2283331);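 further: hits reduce radioligand binding relative to DMSO baseline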
Sequence of human Peripheral-type Benzodiazepine Receptor (PBR), TSPO (gene 706) (P30536 whole entry, looked up): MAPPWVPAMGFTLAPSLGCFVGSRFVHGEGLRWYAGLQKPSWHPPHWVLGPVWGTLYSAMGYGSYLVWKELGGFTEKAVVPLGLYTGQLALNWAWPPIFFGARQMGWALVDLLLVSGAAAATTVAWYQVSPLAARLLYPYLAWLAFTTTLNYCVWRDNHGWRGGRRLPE
Method in brief: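 Using human colon-derived membranes, this one-endpoint binding test reads radioligand loss by scintillation after 1 h. Screening started at 25 uM in duplicate, with positive and negative controls on every plate, and actives moved to dose series.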

[12] = biological target: chimpanzee Androgen Receptor (AR), AR (gene 747460) (UniProt O97775); assay: NVS_NR_cAR: NovaScreen (NVS) Nuclear Receptor Binding Assay for chimpanzee Androgen Receptor (AR) (AID 2283346);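 further: radioligand displacement from AR measured by scintillation counting in a cell-free assay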
Sequence of chimpanzee Androgen Receptor (AR), AR (gene 747460) (O97775 whole entry, looked up): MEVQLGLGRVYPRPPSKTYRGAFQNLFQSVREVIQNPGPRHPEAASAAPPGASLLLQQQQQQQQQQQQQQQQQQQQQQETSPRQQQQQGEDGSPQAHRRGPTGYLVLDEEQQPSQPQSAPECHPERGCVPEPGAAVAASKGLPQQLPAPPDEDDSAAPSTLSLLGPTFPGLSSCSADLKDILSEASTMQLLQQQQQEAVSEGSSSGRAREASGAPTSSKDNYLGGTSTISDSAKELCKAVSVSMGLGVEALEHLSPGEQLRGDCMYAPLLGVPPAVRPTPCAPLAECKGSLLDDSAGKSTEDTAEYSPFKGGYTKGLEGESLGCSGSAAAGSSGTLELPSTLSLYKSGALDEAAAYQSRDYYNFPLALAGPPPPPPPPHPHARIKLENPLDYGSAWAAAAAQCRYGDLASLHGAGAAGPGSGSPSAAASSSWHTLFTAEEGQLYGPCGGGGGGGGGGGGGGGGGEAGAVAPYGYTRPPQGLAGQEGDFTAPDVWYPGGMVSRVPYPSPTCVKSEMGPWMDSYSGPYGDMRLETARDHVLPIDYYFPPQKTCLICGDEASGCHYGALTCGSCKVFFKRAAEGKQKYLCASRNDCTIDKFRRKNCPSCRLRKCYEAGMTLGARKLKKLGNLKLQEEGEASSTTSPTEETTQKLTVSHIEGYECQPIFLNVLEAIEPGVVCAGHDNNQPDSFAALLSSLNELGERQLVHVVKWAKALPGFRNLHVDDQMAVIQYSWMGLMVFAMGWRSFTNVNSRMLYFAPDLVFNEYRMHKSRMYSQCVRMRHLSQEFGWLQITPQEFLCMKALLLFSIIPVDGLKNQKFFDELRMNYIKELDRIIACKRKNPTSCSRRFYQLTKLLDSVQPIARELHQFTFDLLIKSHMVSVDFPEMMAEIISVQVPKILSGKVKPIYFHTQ
Method in brief: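 Cell-free radioligand displacement using receptor protein extracted from Sf9/Sf21 cells; bound radioligand measured by scintillation counting 72 hours after chemical dosing. Loss of signal versus DMSO baseline indicates binding; primary screen single-concentration in duplicate at 25 uM, actives followed in concentration series.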

[13] = biological target: Androgen Receptor/SRC-1 Co-activator, AR (gene 367) (UniProt P10275); assay: OT_AR_ARSRC1_0960: Odyssey Thera (OT) 16-hour HEK293T Protein-Complementation Assay for Androgen Receptor/SRC-1 Co-activator (AID 2283353);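 further: actives raise the signal above DMSO so potency reflects increased AR and SRC-1 complex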
Sequence of Androgen Receptor/SRC-1 Co-activator, AR (gene 367) (P10275 whole entry, looked up, the tested form may be a part): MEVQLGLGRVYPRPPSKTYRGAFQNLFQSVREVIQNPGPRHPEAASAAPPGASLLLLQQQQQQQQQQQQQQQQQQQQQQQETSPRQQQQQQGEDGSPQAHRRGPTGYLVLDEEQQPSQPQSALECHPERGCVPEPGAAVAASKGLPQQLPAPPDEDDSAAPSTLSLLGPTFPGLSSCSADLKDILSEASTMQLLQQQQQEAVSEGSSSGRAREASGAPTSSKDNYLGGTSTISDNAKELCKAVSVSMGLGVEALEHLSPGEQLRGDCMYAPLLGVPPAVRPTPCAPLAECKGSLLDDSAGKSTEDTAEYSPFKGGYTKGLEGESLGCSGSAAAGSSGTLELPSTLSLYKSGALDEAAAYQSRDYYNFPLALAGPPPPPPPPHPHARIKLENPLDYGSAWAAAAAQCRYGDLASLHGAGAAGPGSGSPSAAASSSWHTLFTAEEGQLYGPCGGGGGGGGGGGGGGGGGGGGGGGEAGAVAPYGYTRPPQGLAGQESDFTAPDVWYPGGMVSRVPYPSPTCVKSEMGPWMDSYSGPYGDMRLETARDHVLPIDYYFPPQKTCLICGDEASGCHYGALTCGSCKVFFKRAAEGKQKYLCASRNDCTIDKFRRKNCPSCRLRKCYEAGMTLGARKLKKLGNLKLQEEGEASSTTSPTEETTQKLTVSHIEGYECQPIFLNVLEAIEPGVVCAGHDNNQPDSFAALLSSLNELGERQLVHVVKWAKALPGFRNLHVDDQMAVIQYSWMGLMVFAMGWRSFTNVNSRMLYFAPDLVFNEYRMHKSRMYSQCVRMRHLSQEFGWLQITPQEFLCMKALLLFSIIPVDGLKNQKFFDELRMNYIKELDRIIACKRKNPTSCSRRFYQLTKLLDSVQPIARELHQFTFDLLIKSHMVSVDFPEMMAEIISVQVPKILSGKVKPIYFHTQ
Method in brief: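 Sixteen-hour cell assay: Venus halves fused to AR and SRC-1 in HEK293T report binding. Images at 488/635 nm give an N/C ratio in the 488 nm channel over ≥400 cells, analysed as signal increase over DMSO.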

[14] = biological target: Androgen Receptor/SRC-1 Co-activator, AR (gene 367) (UniProt P10275); assay: OT_AR_ARSRC1_0480: Odyssey Thera (OT) 8-hour HEK293T Protein-Complementation Assay for Androgen Receptor/SRC-1 Co-activator (AID 2283354);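 further: hits raise the complementation signal above DMSO so AC50 marks enhancers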
Method in brief: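 After 8 h dosing, stably expressing HEK293T cells with split-Venus AR/SRC-1 fusions were imaged (488, 635nm). The 488nm N/C ratio per image gave the endpoint, analysed in the positive direction against DMSO.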

[15] = biological target: Retinoic acid receptor alpha (Homo sapiens) (UniProt P10276); assay: NVS_NR_hRAR_Antagonist: NovaScreen (NVS) Nuclear Receptor Binding Assay for human Retinoic Acid Alpha Receptor Antagonism (RAR) (AID 2283358)
Method in brief: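 Chemicals were first tested in duplicate at 25 uM, then actives in concentration series, in a cell-free TR-FRET antagonist binding format. Measurements were taken 2 hours after dosing and loss of signal was evaluated against DMSO controls.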

[16] = biological target: rat Peripheral-type Benzodiazepine Receptor (PBR), Tspo (gene 24230) (UniProt P16257); assay: NVS_MP_rPBR: NovaScreen (NVS) Membrane Protein Assay for rat Peripheral-type Benzodiazepine Receptor (PBR) (AID 2283335)
Sequence of rat Peripheral-type Benzodiazepine Receptor (PBR), Tspo (gene 24230) (P16257 whole entry, looked up): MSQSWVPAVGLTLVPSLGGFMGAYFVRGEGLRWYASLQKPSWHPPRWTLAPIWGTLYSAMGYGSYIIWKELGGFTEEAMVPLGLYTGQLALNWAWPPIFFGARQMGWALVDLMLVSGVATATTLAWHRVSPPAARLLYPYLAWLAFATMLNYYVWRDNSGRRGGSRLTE
Method in brief: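 Single-concentration duplicate screening at 25 uM preceded concentration-series retesting of actives. Binding of a specific radioligand to rat kidney membrane PBR was read by filtration radiodetection after 1 h, with plate-wise positive and negative controls.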

[17] = biological target: human Androgen Receptor (AR), AR (gene 367) (UniProt P10275); assay: NVS_NR_hAR: NovaScreen (NVS) Nuclear Receptor Binding Assay for human Androgen Receptor (AR) (AID 2283332)
Method in brief: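 Actives from a duplicate 25 uM single-point screen went on to concentration series. Read-out after 20 h was scintillation counting of displaced radioligand in LnCAP extract, with DMSO as baseline.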

Measured: AC50

c1ccc(C[P+](c2ccccc2)(c2ccccc2)c2ccccc2)cc1
active: [1] 17.8 µM | [2] 4.8 µM

CCCCCCCCCCCCCC[P+](CCCC)(CCCC)CCCC
active: [3] 8.54 µM

CCCCCCCC/C=C\CCCCCCCC(=O)N(C)CC(=O)O
inactive: [3]

O=C1C=CC(=O)N1c1ccc(Cc2ccc(N3C(=O)C=CC3=O)cc2)cc1
inactive: [4] | [5]

N#Cc1ccccc1O
inactive: [6] | [7]

CC(C)(C)C(=O)C1C(=O)c2ccccc2C1=O
inactive: [4] | [5]

Cc1ccc(O)c(-n2nc3ccccc3n2)c1
inactive: [5] | [6] | [7] | [8] | [9] | [10]

CCCCCCCC/C=C\CCCCCCCC(=O)OCC(O)CO (stereo not drawn)
active: [11] 25 µM | [3] 17 µM
inactive: [12] | [6] | [7] | [8] | [13] | [14] | [9] | [10] | [15]

CCCCC(CC)COC(=O)c1ccc(N(C)C)cc1 (stereo not drawn)
inactive: [6] | [7] | [8] | [9] | [10]

CCc1cc(Cc2cc(CC)c(N)c(CC)c2)cc(CC)c1N
active: [16] 6.66 µM | [5] 0.0643 µM | [9] 12.4 µM
inactive: [4] | [6] | [7] | [8] | [10]

Cc1cc(O)c(C(C)(C)C)cc1C(C)(C)C
inactive: [4]

COCCOCCC[Si](C)(O[Si](C)(C)C)O[Si](C)(C)C
active: [6] 76.1 µM | [8] 50 µM | [13] 34.3 µM | [9] 58.7 µM | [10] 51.5 µM
inactive: [7] | [14]

O=C(c1ccccc1)c1ccc(O)cc1O
active: [4] 8.41 µM | [12] 9.97 µM | [5] 1.42 µM | [6] 22.7 µM | [7] 22.7 µM
inactive: [16] | [2] | [12]

CC(C)OC=O
inactive: [6] | [7]

CC(C)(C)c1cc(Cc2cc(C(C)(C)C)c(O)c(C(C)(C)C)c2)cc(C(C)(C)C)c1O
inactive: [6] | [7] | [8] | [9] | [10]

CCCCCCCCCCCCC[N+](C)(C)Cc1ccccc1
active: [11] 25.5 µM | [13] 14.7 µM | [14] 14.6 µM | [15] 9.07 µM | [3] 21 µM
inactive: [4] | [6] | [7] | [10]

CCOC(=O)C1CC(=O)C(=C(O)C2CC2)C(=O)C1 (stereo not drawn)
inactive: [6] | [7] | [9]

CCC(Cc1c(I)cc(I)c(N)c1I)C(=O)O (stereo not drawn)
inactive: [4] | [5] | [6]
active: [7] 66.3 µM

C[C@]12CC[C@H]3C(=CCc4cc(O)ccc43)[C@@H]1CCC2=O
inactive: [12]
active: [17] 0.661 µM | [4] 0.0129 µM | [12] 5.87 µM | [13] 1.42 µM | [14] 0.555 µM

O=C1c2ccccc2C(=O)c2c(Cl)cccc21
active: [17] 2.06 µM | [12] 0.93 µM

CCCCOC(=O)[C@H](C)O
inactive: [6] | [7]

CC(C)(C)c1cc(CCC(=O)OCC(COC(=O)CCc2cc(C(C)(C)C)c(O)c(C(C)(C)C)c2)(COC(=O)CCc2cc(C(C)(C)C)c(O)c(C(C)(C)C)c2)COC(=O)CCc2cc(C(C)(C)C)c(O)c(C(C)(C)C)c2)cc(C(C)(C)C)c1O
inactive: [6] | [9] | [10]

CCCCOC(=O)C(C)O (stereo not drawn)
inactive: [5] | [6] | [7]

F[Si-2](F)(F)(F)(F)F
inactive: [6] | [7] | [8] | [13] | [14] | [9]

O=C1C=CC(=O)N1c1ccccc1
active: [13] 16.4 µM | [14] 25.6 µM
inactive: [6] | [7] | [9]

CCOC(OCC)OCC
inactive: [6] | [7] | [8] | [9] | [10]

Cc1ccc([N+](=O)[O-])c(C)c1
inactive: [6] | [7]

O=C(c1ccccc1)c1ccc(Cl)cc1
active: [16] 12.6 µM

CC(=O)CCC(C)C
active: [6] 69.3 µM
inactive: [12] | [7]

OCC1CCCO1 (stereo not drawn)
inactive: [6] | [7] | [8] | [13] | [9] | [10]
